High-throughput results deposited in PubChem by National Center for Advancing Translational Sciences (NCATS).
TDP1 cell noCPT: qHTS for Inhibitors of human tyrosyl-DNA phosphodiesterase 1 (TDP1): qHTS in cells in absence of CPT | DT40 Tdp1-/- hTDP1 cells, no CPT, ATP luminescence, 48 h | Potency, µM (series often up to 46.2 µM), inactives show at the top dose activity change, negative = growth inhibition, usual class: inhibitors | 15% of 420,000 active | AID 686978, 2013; further: potency means the concentration at half of the fitted maximal effect; on the % scale 0 is the no-effect control and ±100 the full control effect; nearly all actives have a fitted effect of over 55% in size
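Compound effects on proliferation are scored in DT40 Tdp1-/-;hTDP1 cells in the absence of CPT. ATP levels (CellTiter-Glo luminescence) are recorded after a ≥48 hr, 37 °C incubation.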
IL1B secr inh: blocks inflammasome-driven IL-1 beta release | 4.7% of 360,000 active | THP-1 LPS/ATP IL-1B secretion, AlphaLISA, 16 h; hits give low values | activity change, % at 57.5 µM; in the data active means activity change below about -50%; inconclusive means mostly about -30% to -49%; further: on the % scale 0 is the no-effect control and ±100 the full control effect
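THP-1 cells pretreated 1 hr with compounds (up to 57.5 uM final), then stimulated with LPS (250 ng/mL final) plus ATP (1.25 mM final); secreted IL-1B measured by AlphaLISA after 16 hr, decreased signal indicating inhibition.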
DT40 TDP1 CPT: DT40-hTDP1 cell growth loss with CPT; AID 686979; 12% of 420,000 active; Potency, µM (series often up to 46.2 µM), for inactives: at the highest dose activity change, negative = growth inhibition, hits mostly inhibitors; chicken DT40 Tdp1-/-;hTDP1 cells + 20 nM CPT, ATP luminescence, 48 h; further: potency means the concentration at half of the fitted maximal effect; on the % scale 0 is the no-effect control and ±100 the full control effect; nearly all actives have a fitted effect of over 55% in size
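Chicken DT40 Tdp1-/- cells stably complemented with human TDP1 were seeded at 400 cells/well in medium containing 20 nM camptothecin, exposed to pin-transferred compounds, and grown at 37 °C for at least 48 hr. Viability was read as ATP luminescence.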
TDP1 block: inhibitors of human tyrosyl-DNA phosphodiesterase TDP1. recombinant TDP1, AlphaScreen DNA substrate cleavage. 0.28% of 350,000 active. Q9NUW8. AID 485290. Potency, µM (titrated, usually from 130 µM), inactives show top-dose activity change, negative = inhibition, hits mostly inhibitors; further: potency means the concentration at half of the fitted maximal effect; on the % scale 0 is the no-effect control and ±100 the full control effect; nearly all actives have a fitted effect of over 40% in size
Target sequence (Q9NUW8 whole entry, looked up): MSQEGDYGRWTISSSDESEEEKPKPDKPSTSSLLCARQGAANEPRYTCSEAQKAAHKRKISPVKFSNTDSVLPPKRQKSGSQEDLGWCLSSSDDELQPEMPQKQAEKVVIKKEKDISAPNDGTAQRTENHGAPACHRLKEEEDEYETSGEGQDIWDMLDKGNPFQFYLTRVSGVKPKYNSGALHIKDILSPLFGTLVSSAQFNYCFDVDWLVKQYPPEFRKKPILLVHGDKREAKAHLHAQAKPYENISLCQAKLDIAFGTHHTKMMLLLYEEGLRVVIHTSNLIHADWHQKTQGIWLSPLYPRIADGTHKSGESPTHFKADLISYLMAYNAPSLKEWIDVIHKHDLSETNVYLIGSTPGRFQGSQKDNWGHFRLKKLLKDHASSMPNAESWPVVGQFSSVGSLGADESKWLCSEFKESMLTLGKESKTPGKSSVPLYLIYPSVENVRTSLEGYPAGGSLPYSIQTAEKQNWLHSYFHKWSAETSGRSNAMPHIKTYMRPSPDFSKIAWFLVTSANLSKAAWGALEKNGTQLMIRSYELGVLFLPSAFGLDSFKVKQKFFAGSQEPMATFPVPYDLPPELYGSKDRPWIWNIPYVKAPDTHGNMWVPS
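E. coli-derived human Tdp1, 1 nM final. Cpd preinc 15 min RT; substrate 15 nM final, 5 min RT; AS bead mix 10 ug/ml final, 10 min RT. Signal loss = tyrosine-FITC cleavage. No-enzyme wells = max signal.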
HepG2 viability: HepG2 cytotoxicity, counter-screen for TGF-b inhibitors. 0.76% of 410,000 active. Potency, µM (titrated, usually from 46.1 µM), inactives show at the top dose activity change, negative = cytotoxicity, most hits filed as cytotoxic. AID 588856. HepG2 CAGA-GFP viability, ATP luminescence, 18 h; further: potency means the concentration at half of the fitted maximal effect
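CellTiter-Glo luminescence gave cytotoxicity after 18 hours at 37 degrees C. The cells were HepG2 CAGA-GFP in 1% FBS DMEM, stimulated with 500 pg/mL TGF-beta after compound addition. %Activity was normalised to no-cell wells (complete cell-killing) and DMSO (no toxicity), and curves were fitted and classified.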
TGFb SMAD3 inh: inhibitors of TGF-b signaling; HepG2 CAGA-GFP TGF-b/SMAD3 reporter, GFP fluorescence, 18 h; TGF-beta stimulated, 500 pg/mL final; Potency, µM (series often up to 46.1 µM), for the others: at the highest dose activity, negative = inhibition, most hits filed as inhibitors; 1.2% of 410,000 active; AID 588855; further: potency means the concentration at half of the fitted maximal effect; on the % scale 0 is the no-effect control and ±100 the full control effect; nearly all actives have a fitted effect of over 65% in size
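Smad-responsive CAGA-GFP expression was quantified in HEPG2 cells exposed to compounds and 500 pg/mL final TGF-beta for 18 h at 37 degrees C; unstimulated wells defined full inhibition.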
Active calls of the source: *; i = inactive; ? = inconclusive; . = no result shown; [ ] = remark or other dose. Most compounds without a hit are left out; they make up all but 18% or so of the library. Unless noted, the call rests on the fitted dose curve; in most records, active means well fitted curve in the direction sought with a large enough effect; inconclusive means small, poorly fitted or top-dose-only effect, or another doubt; inactive means no such curve, though single readings can be large; an effect the other way counts as inactive or inconclusive.

SMILES	TDP1 cell noCPT	IL1B secr inh	DT40 TDP1 CPT	TDP1 block	HepG2 viability	TGFb SMAD3 inh
CCOC(=O)CCNC(=O)N1CCCC(N2CCN(c3ccc(OC)cc3)CC2)C1 (centres undefined)	7%	2	14%	.	-7%	5%
O=C(c1cn2ccccc2n1)N1CCCC(Nc2ccc(F)c(F)c2)C1 (centres undefined)	-11%	-12	10%	4%	-19%	1%
CCOC(=O)/C(C#N)=C/c1cc2ccc(C)cc2nc1Cl	2.9µM*	24	4.1µM*	3%	-30%	0%
O=C(Nc1ccc(Cl)c(C(F)(F)F)c1)c1ccncc1	15µM*	-9	?	-3%	-15%	0%
COc1ccc(CCC(=O)NCCOc2ccc(Cl)cc2)cc1	-13%	5	6%	.	-27%	?
O=C(NCc1ccccc1)c1cc(C2CCCCN2C(=O)c2ccccc2)on1 (centres undefined)	13µM*	45	18µM*	.	0%	0%
CN(Cc1cccs1)c1ncnc2ccc(-c3ccc4c(c3)OCO4)cc12	.	.	.	-6%	.	.
COc1ccccc1CN(C)C(=O)c1ccccc1Sc1ccccc1C#N	?	13	?	6%	-39%	-19%
CCNc1nc(C(=O)O)nc(N2CCOCC2)n1	-9%	10	3%	0%	1%	14%
COC(=O)[C@@]1(Cc2ccc(OC)cc2)[C@@H]2[C@@H](CC(=O)[C@H]2CC(=O)C(=O)N(C)C)CN1C(=O)c1ccccc1	?	-21	23µM*	-4%	1%	-3%
COc1ccc(C2=NOC(Cn3nc(C(=O)NCc4ccco4)cc3-c3ccccc3)C2)cc1 (centres undefined)	16µM*	-27	?	3%	0%	-7%
C=Cc1ccc(Cn2c(=O)cc(C)c3c(C)nn(C)c32)cc1	?	.	?	-2%	-4%	-14%
CC1=NN(C(N)=S)C(=O)C1N=Nc1ccc(F)cc1 (centres undefined)	?	-8	-24%	.	20%	1%
Cc1c(CNC2CCC(C)CC2)c(C(=O)O)c(C)n1Cc1ccc(Cl)cc1 (centres undefined)	?	.	?	5%	-3%	-10%
CN(c1ccccc1)S(=O)(=O)c1cccc(NC(=O)Cn2cnc3ccccc3c2=O)c1	16µM*	-1	21µM*	7%	1%	-28%
NS(=O)(=O)c1ccc(CCNC(=O)COC(=O)c2nc(Cl)ccc2Cl)cc1	16%	3	22%	-3%[56.1 µM]	8%	0%
COc1ccc(-n2nnnc2CNC(=O)c2ccc3c(c2)OCO3)cc1	-23%	7	-4%	.	-13%	?
COc1ccc(OC)c(NC(=O)NCCN2CCN(c3ccccc3)CC2)c1	14%	-25	?	.	-12%	1%
Cc1ccc(CCNS(=O)(=O)c2ccc3c(c2)NC(=O)CCS3)cc1	?	11	?	1%	-20%	-24%
CC(C)n1c(SCC(=O)Nc2nncs2)nnc1-c1ccco1	0%	9	4%	11µM*	-16%	3%
COc1ccc(C(=O)NC(c2ccc(OC)c(OC)c2)c2cc(Cl)c3cccnc3c2O)cc1 (centres undefined)	5.6µM*	.	5µM*	.	-2%	-1%
COc1cccc(-c2cnc3c(NC(C)=O)cc(-c4cccc(NS(C)(=O)=O)c4)cn23)c1	23µM*	43	26µM*	.	-33%	-4%
COc1cccc(CNCCc2c[nH]c3ccccc23)c1OCc1ccccc1	9.2µM*	.	7.3µM*	2%	11µM*	?
CC(=O)c1cc(-c2ccccc2)n(CC(=O)Nc2cccc(C)c2C)c1C	-2%	10	7%	-1%	9%	2%
CCN(Cc1ccccc1)S(=O)(=O)c1ccc(C(=O)N(CCCN(C)C)c2nc3cc4c(cc3s2)OCCO4)cc1	?	-95*	?	.	-93%	?
SMILES	TDP1 cell noCPT	IL1B secr inh	DT40 TDP1 CPT	TDP1 block	HepG2 viability	TGFb SMAD3 inh
O=C(c1ccc(Br)o1)N1CCN=C1SCc1cccnc1	-13%	-54*	?	4%	-3%	1%
CSC(=S)NCc1cccnc1	3.3µM*	-63*	2.9µM*	-1%	2%	?
CCn1cc(Cl)c(C(=O)Nc2ccc3c(c2)OCCO3)n1	-24%	-15	-28%	-3%	-28%	-8%
CN(CC(=O)Nc1ccccc1Cl)C(=O)CSc1nncn1C	7%	6	-9%	2%[0.505 µM]	-3%	-1%
N#CCCn1c(=O)c(-c2cc(F)cc(F)c2)nc2cnc(OCc3ccccc3)nc21	?	.	-26%	.	.	.
Cc1ccc(CN2CCN(C(=O)CCC(=O)Nc3nnc(C(C)C)s3)CC2)c(C)c1	?	-86*	?	1%	-47%	?
CCOC(=O)C1(CCOc2ccccc2)CCN(Cc2cccc3c2OCO3)CC1	15µM*	-84*	23µM*	1%	-34%	?
Cc1nnc(NC(=O)c2ccc(S(=O)(=O)C(F)F)cc2)s1	-1%	-8	-13%	0%	13%	32%
CC1CNC(=S)N(c2ccccc2)C1=O (centres undefined)	-8%	11	2%	.	2%	-7%
Cc1cccc(NC(=S)N2CCCCC2)c1	?	i	?	8%	13%	3%
CCn1c(SCC(=O)N/N=C/C=C/c2ccco2)nnc1-c1ccccc1	-21%	0	5%	22µM*	-14%	0%
CC[C@@H]1CCCCc2ccccc2[C@H](C(=O)C[C@H](O)CC(C)=O)OC1=O	-10%	8	1%	1%	3%	14%
COc1cccc(NC(=O)CCC2CCN(C(=O)Cc3cccc(F)c3)CC2)c1	15µM*	2	?	2%	-5%	-10%
CCOC(=O)/C(C#N)=C/C=C1\C=Cc2ccccc2N1CC	23µM*	?	21µM*	1%	-1%	3%
